# Where “and” joins values, the source holds several entries; their conditions need not be identical. Equal entries are not always repeated. Records with an inconclusive call do not appear. Unmarked numbers belong to inactive results. Calls of active or inactive are those of the source. The call rests on the fitted dose curve.
# Assay: qHTS assay to identify small molecule agonists of H2AX - cell viability counter screen (AID 1224847); further: nearly all actives have a fitted effect of over 30% in size; on activity change, negative = cytotoxicity: top concentration of the series differs between compounds
# Conditions: CHO-K1 viability, CellTiter-Glo luminescence, 3 h; series mostly up to 154 µM; activity change, negative = cytotoxicity: at the top concentration
# From the text: National Center for Advancing Translational Sciences [NCATS]
# NIH Chemical Genomics Center [NCGC]
# U.S. Environmental Protection Agency [EPA]
# National Institutes of Environmental Health Sciences [NIEHS]
# National Toxicology Program [NTP]
# U.S. Food and Drug Administration [FDA]
# HTRF phospho-H2AX (Ser139) assay (Cisbio Bioassays, US) enables the quantitative detection of the histone variant H2AX when phosphorylated on serine 139. When double-stranded DNA breaks, either by ionizing radiation or endogenous physiological processes, H2AX becomes phosphorylated at Ser139. This phospho-Ser139 serves as a sensitive biomarker for the detection of such breaks, localizing the site of DNA repair. So, HTRF phospho-H2AX Ser139 is a pertinent assay to study genome stability, the cell cycle, DNA repair, and it serves as a biomarker for cancer, and to understand aging. Wild type CHO-K1 cells were used to identify the inducers of Phospho-H2AX Ser 139 from the Tox21 compound collections. Also cytotoxicity of the Tox21 10K compound library against the CHO-K1 cell line was tested by measuring the cell viability using CellTiter-Glo assay (Promega, Madison, WI).
# Tox21 Assay Protocol Summary:
# The CHO-K1 cells suspended in culture medium containing 10% FBS were dispensed at 1000 cells/ 3 ul/well in 1536-well white wall/solid bottom plates (Greiner Bio-One North America, NC) using a Multidrop Combi (Thermo Fisher Scientific Inc., Waltham, MA). After the assay plates were incubated at 37C overnight, 23 nl of compounds at 15 concentrations (from 5-48 columns) or positive control (from 1 to 4 columns) were transferred to the assay plates using a Pintool station (Wako, San Diego, CA) into each well resulting in a final DMSO concentration of 0.76%. After 3hr incubation at 37C, 3 uL/well CellTiter-Glo luminescent cell viability reagent (Promega Corporation, Madison, WI) was added using a Flying Reagent Dispenser (FRD) (Aurora Discovery, CA). After incubation at room temperature for 30 min, the luminescence intensity was read using a ViewLux plate reader (PerkinElmer, Waltham, MA).
# On the % scale 0 is the no-effect control and ±100 the full control effect; potency means the concentration at half of the fitted maximal effect.
SMILES,"activity change, negative = cytotoxicity",Potency
SCCCCCCCCS,1.46%,–
CCOC(=O)COc1ccc(C)cc1,0.205%,–
CCN(CC)CCNc1ccc(CO)c2sc3ccccc3c(=O)c12,7.26% [at 70.9 µM],–
CC1=C(/C=C/C(C)=C/C=C/C(C)=C/C(=O)Nc2ccc(O)cc2)C(C)(C)CCC1,–,103 µM (active)
CCCCCCCC/C=C\CCCCCCCC(=O)NCc1ccc(O)c(OC)c1,1.44% [at 70.9 µM],–
CCCCCCCCC(C)=O,0.449%,–
CC(C)(C)C1=CC(=O)C=C(C(C)(C)C)C1=O,2.79%,–
CCCCCCCCCCc1ccccc1,1.76%,–
CC(=O)OC1CCCCC1,-0.327%,–
CCc1c(Br)c(Br)c(Br)c(Br)c1Br,0.703%,–
Clc1ccc(C(c2ccccc2Cl)C(Cl)Cl)cc1 (stereo not given),–,101 µM (active)
Cc1cn[nH]c1,2.68% [at 70.9 µM],–
CCCCCCCCCCCCCCNCCO,–,55.2 µM (active)
S=P(N1CC1)(N1CC1)N1CC1,-0.948%,–
O=C1c2c(O)ccc([N+](=O)[O-])c2C(=O)c2c([N+](=O)[O-])ccc(O)c21,–,50 µM (active)
C=C(C)C(=O)OCCC[Si](Cl)(Cl)Cl,-2.46%,–
CCCCCCCC/C=C\CCCCCCCC(=O)N(C)CC(=O)O,–,101 µM (active)
CC(=O)c1ccccc1N,-0.642%,–
Clc1cccnc1,-0.491%,–
Cc1cc(Nc2ccc(O)cc2)ccc1N,–,89.4 µM (active)

SMILES,"activity change, negative = cytotoxicity",Potency
CC(=O)C=O,0.585%,–
C=C(C)CCCC,4.87%,–
ClC/C=C\CCl,-2.51%,–
C(=C/c1ccccc1)/c1ccccc1,-0.182%,–
CC(C)c1ccccc1N,1.08%,–
c1ccc2c(c1)CCC2,2.77%,–
C[C@]12CC[C@H]3C(=CCc4cc(O)ccc43)[C@@H]1CCC2=O,–,101 µM (active)
CN1CCN(C2Cc3ccccc3Sc3ccc(Cl)cc32)CC1 (stereo not given),-14.5% [at 70.9 µM],–
NCCCC(O)(P(=O)(O)O)P(=O)(O)O,3.71% [at 70.9 µM],–
CC(C)CCOCCC(C)C,2.03%,–
CSc1ccc2c(c1)N(CCC1CCCCN1C)c1ccccc1S2 (stereo not given),–,50.3 µM (active) and 55.2 µM (active)
COc1ccc2sc(C(=O)Nc3nnn[nH]3)c(OC(C)C)c2c1,5.03%,–
CCCC(O)C(O)CO (stereo not given),1.02%,–
CN(C)CCCN1c2ccccc2CCc2ccccc21,–,inactive
OCCCc1cccnc1,2.24%,–
CCCCOc1ccc(C(=O)CCN2CCCCC2)cc1,-3.3% [at 70.9 µM],–
Cc1occc1SSc1ccoc1C,-1.72%,–
C=CCCCCCCC=C,-2.83%,–
CCOC(=O)CC(C)O (stereo not given),1.62%,–
NCCCCCCNCCCCCCN,1.64%,–
